The source made the active and inactive calls.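 The calls were made as follows, unless noted: active = inhibition at or above 50% at 10 µM; inactive = inhibition below 50%.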
Key:
[1] = inhibitors of TNFa-induced NFkB p65 translocation, primary screen, imaging, HUVEC, MLSMR starter and 10KST1 sets (AID 438;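 active = inhibition above 20% together with a positive visual image hit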;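 also: compound added about 3h40 before a 20 min TNFalpha stimulation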;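 as to inhibition: signal is the nuclear over cytoplasmic p65 intensity ratio per well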); details: HUVEC TNFa-induced p65 nuclear translocation; cell count: measured here: nuclei count (cytotoxicity indicator), at 2.08 µM; inhibition: at 2 µM, stronger effect = higher value, 0% TNFa-plus-vehicle, 100% no-TNFa wells
[2] = reduction of polyQ htt aggregates in cells – imaging, exon1htt(103Q)mCFP cells, high-content imaging, primary screen (AID 483;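 active = visual image review flags a hit and inhibition of aggregation exceeds 20%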;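 also: compound exposure lasted 3 days before fixation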;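 as to nuclei count: percent of the per-plate median nuclei count of sample wells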); details: exon1htt(103Q)mCFP cell line, aggregate imaging, at 2 µM; inhibition of aggregation: stronger effect = higher value; nuclei count: measured here: cell count, toxicity
[3] = endothelial E-selectin expression blockers – imaging, HUVEC, immunofluorescence, MLSMR starter and 10KST1 sets, primary screen (AID 487;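 active = visually confirmed hit in the image check and inhibition above 20%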;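 as to inhibition: signal is fraction of cell area covered by stained E-selectin grains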;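 as to nuclei count: 100% = median nuclei count of all wells on the same plate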); details: HUVEC TNFalpha-induced E-selectin immunofluorescence imaging, at 2 µM; inhibition: stronger effect = higher value; nuclei count: measured here: cell number, toxicity
[4] = target: Voltage-gated potassium channel subunit beta-2 (Rattus norvegicus) (UniProt P62483); experiment: inhibitors of rat Kvbeta2 reductase activity – biochemical, NADPH fluorescence, primary screen (AID 622;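 active = fluorescence slope higher than the sample average by over 3 SD, cut at about -0.22 in these data, passing the limit was not always enough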;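 also: slope of raw intensity against log time taken from 70 to 1610 s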); details: recombinant KvBeta, 4-cyanobenzaldehyde reduction, at 10 µM, stronger effect = higher value
Sequence of Voltage-gated potassium channel subunit beta-2 (Rattus norvegicus) (P62483 whole entry, looked up): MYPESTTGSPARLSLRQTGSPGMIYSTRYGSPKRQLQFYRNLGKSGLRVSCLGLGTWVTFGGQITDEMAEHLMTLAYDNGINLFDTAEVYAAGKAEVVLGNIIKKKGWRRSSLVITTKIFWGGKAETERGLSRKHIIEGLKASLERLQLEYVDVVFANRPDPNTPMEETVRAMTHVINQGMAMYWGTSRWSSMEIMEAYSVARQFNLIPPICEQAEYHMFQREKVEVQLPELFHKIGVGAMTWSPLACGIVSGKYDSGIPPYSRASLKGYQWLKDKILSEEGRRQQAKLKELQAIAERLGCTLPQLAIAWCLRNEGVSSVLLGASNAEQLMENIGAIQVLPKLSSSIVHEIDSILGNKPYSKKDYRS

[5] = target: Voltage-gated potassium channel subunit beta-2 (Rattus norvegicus) (UniProt P62483); experiment: enhancers of rat Kvbeta2 NADPH turnover – biochemical, NADPH fluorescence, primary screen (AID 623;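 active = NADPH fluorescence slope more negative than the mean of all samples by about 3 SD, 99.7% confidence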;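 also: fluorescence intensity change per second fitted from 20 to 320 s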); details: Recombinant KvBeta, NADPH fluorescence decrease slope, 10 min; at 10 µM; stronger effect = lower value
[6] = target: Alpha-2C adrenergic receptor (Homo sapiens) (UniProt P18825); experiment: compounds altering alpha2C-coupled GIRK flux – cell-based, HEK293 alpha2C/GIRK1/2, thallium flux, primary screen (AID 624;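 active = fluorescence slope after compound addition differing from the mean of all screened samples at 99.7% confidence, in either direction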;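 also: slope of fluorescence ratio to pre-addition baseline per second over 15 to 24 s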); details: thallium flux BTC fluorescence, at 10 µM, actives lie on both sides
Sequence of Alpha-2C adrenergic receptor (Homo sapiens) (P18825 whole entry, looked up): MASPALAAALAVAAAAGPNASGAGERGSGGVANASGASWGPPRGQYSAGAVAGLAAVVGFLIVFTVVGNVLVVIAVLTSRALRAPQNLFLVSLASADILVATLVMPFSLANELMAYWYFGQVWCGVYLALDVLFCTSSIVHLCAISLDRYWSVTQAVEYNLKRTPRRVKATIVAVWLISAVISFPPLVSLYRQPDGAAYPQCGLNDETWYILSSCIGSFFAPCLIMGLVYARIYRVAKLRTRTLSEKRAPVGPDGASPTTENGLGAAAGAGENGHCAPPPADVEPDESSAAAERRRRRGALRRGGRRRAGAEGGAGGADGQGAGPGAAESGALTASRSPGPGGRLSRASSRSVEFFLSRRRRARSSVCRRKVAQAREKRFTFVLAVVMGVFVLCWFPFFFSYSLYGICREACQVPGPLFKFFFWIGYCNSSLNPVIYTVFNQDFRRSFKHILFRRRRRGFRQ

[7] = blockers of RIG-like receptor reporter activation – cell-based, Sendai virus stimulus, luciferase, 10K MLSCN set, TLR/RLR signaling modifier project, primary screen (AID 602276); details: HEK293 RL24 IRF3 luciferase reporter, at 10 µM, stronger effect = higher value;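 also: firefly luciferase from ISG56 promoter only with Renilla not read in this screen; 0% = Sendai virus plus DMSO and 100% = medium plus DMSO without virus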
[8] = TLR3 IRF3 reporter activation blockers – cell-based, poly I:C stimulus, luciferase, 10K MLSCN set, primary screen (AID 602277;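 active = inhibition of the reporter signal at or above 50%; inactive = inhibition below 50%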); details: HEK293-TLR3 RL24 IRF3 luciferase reporter, at 10 µM, stronger effect = higher value

CCCCn1c2c(c3ccccc31)CCc1nonc1-2
cell count [1]: 664
inhibition [1]: -4% (inactive)
inhibition of aggregation [2]: 8.5% (inactive)
nuclei count [2]: 75.1%
inhibition [3]: -16.7% (inactive)
nuclei count [3]: 100%
fluorescence slope [4]: -0.601 (inactive)
NADPH fluorescence slope [5]: 4.9e-06 (inactive)
slope [6]: 0.00755 (inactive)
inhibition [7]: -16.3% (inactive)
inhibition [8]: 13.4% (inactive)

O=C(NCC1CCCO1)c1cccc(N2CCCC2=O)c1 (centres undefined)
cell count [1]: 458
inhibition [1]: -18.6% (inactive)
inhibition of aggregation [2]: -1.3% (inactive)
nuclei count [2]: 88.8%
inhibition [3]: -32.7% (inactive)
nuclei count [3]: 115%
fluorescence slope [4]: -0.376 (inactive)
NADPH fluorescence slope [5]: 2.3e-06 (inactive)
slope [6]: 0.0057 (inactive)
inhibition [7]: 10.8% (inactive)
inhibition [8]: 4.03% (inactive)

O=C(Nc1cccnc1)c1cccc(NC(=O)c2ccco2)c1
cell count [1]: 350
inhibition [1]: 1.5% (inactive)
inhibition of aggregation [2]: -3.4% (inactive)
nuclei count [2]: 104%
inhibition [3]: 13.4% (inactive)
nuclei count [3]: 115%
fluorescence slope [4]: -0.446 (inactive)
NADPH fluorescence slope [5]: 6.3e-05 (inactive)
slope [6]: 0.00622 (inactive)
inhibition [7]: 16.9% (inactive)
inhibition [8]: 22.4% (inactive)

Cc1ccc2c(c1C)NC(=O)C2(O)CC(=O)c1ccc2c(c1)OCO2 (centres undefined)
cell count [1]: 788
inhibition [1]: 0.6% (inactive)
inhibition of aggregation [2]: 34.5% (inactive)
nuclei count [2]: 96.2%
inhibition [3]: -44% (inactive)
nuclei count [3]: 110%
fluorescence slope [4]: -0.472 (inactive)
NADPH fluorescence slope [5]: -5.3e-05 (inactive)
slope [6]: 0.00591 (inactive)
inhibition [7]: 11.2% (inactive)
inhibition [8]: 25.3% (inactive)

CC1(c2ccc(Cl)cc2)NC(=O)N(CC(=O)NC(=O)NCc2ccco2)C1=O (centres undefined)
cell count [1]: 482
inhibition [1]: 2.9% (inactive)
inhibition of aggregation [2]: -25.8% (inactive)
nuclei count [2]: 102%
inhibition [3]: -48.5% (inactive)
nuclei count [3]: 110%
fluorescence slope [4]: -0.399 (inactive)
NADPH fluorescence slope [5]: -4.4e-05 (inactive)
slope [6]: 0.00253 (inactive)
inhibition [7]: 14.9% (inactive)
inhibition [8]: 18.4% (inactive)

CCOCC(=O)Nc1c(C(=O)Nc2ccc(OC)cc2OC)oc2ccccc12
cell count [1]: 543
inhibition [1]: -4.1% (inactive)
inhibition of aggregation [2]: 19.2% (inactive)
nuclei count [2]: 93.9%
inhibition [3]: 52.4% (inactive)
nuclei count [3]: 57.7%
fluorescence slope [4]: -0.19 (inactive)
NADPH fluorescence slope [5]: -9.5e-06 (inactive)
slope [6]: 0.00574 (inactive)
inhibition [7]: -20.7% (inactive)
inhibition [8]: -15.2% (inactive)

Cc1c(C(=O)N2CCCC2)sc(NC(=O)c2cccs2)c1C#N
cell count [1]: 706
inhibition [1]: 17.1% (inactive)
inhibition of aggregation [2]: 10.4% (inactive)
nuclei count [2]: 86.7%
inhibition [3]: -67.6% (inactive)
nuclei count [3]: 130%
fluorescence slope [4]: -0.504 (inactive)
NADPH fluorescence slope [5]: -8.5e-06 (inactive)
slope [6]: 0.00564 (inactive)
inhibition [7]: 14.8% (inactive)
inhibition [8]: 12.4% (inactive)

CC(C)CC(c1nnnn1CC1CCCO1)N1CCN(Cc2ccc3c(c2)OCO3)CC1 (centres undefined)
cell count [1]: 474
inhibition [1]: 1% (inactive)
inhibition of aggregation [2]: -18.9% (inactive)
nuclei count [2]: 129%
inhibition [3]: -21.2% (inactive)
nuclei count [3]: 111%
fluorescence slope [4]: -0.472 (inactive)
NADPH fluorescence slope [5]: -3.8e-05 (inactive)
slope [6]: 0.00652 (inactive)
inhibition [7]: -28.6% (inactive)
inhibition [8]: 25% (inactive)

c1ccc2c(c1)CNc1ccccc1C2
cell count [1]: 526
inhibition [1]: -11.2% (inactive)
inhibition of aggregation [2]: 30.2% (inactive)
nuclei count [2]: 83.2%
inhibition [3]: -30% (inactive)
nuclei count [3]: 86.7%
fluorescence slope [4]: -0.517 (inactive)
NADPH fluorescence slope [5]: 2.1e-06 (inactive)
slope [6]: 0.00468 (inactive)
inhibition [7]: 7.99% (inactive)
inhibition [8]: 10.2% (inactive)

CCOC(=O)C1CCCn2c1nc1sc3c(c1c2=O)CCCC3 (centres undefined)
cell count [1]: 457
inhibition [1]: 3.7% (inactive)
inhibition of aggregation [2]: -6% (inactive)
nuclei count [2]: 110%
inhibition [3]: -114% (inactive)
nuclei count [3]: 115%
fluorescence slope [4]: -0.435 (inactive)
NADPH fluorescence slope [5]: 9.6e-06 (inactive)
slope [6]: 0.00445 (inactive)
inhibition [7]: -24.3% (inactive)
inhibition [8]: -20.3% (inactive)

CCCCCc1c(C)nc(SCC(=O)O)[nH]c1=O
cell count [1]: 611
inhibition [1]: -5.4% (inactive)
inhibition of aggregation [2]: 12.9% (inactive)
nuclei count [2]: 97.3%
inhibition [3]: -31.8% (inactive)
nuclei count [3]: 106%
fluorescence slope [4]: -0.539 (inactive)
NADPH fluorescence slope [5]: 3.4e-05 (inactive)
slope [6]: 0.00694 (inactive)
inhibition [7]: -8.6% (inactive)
inhibition [8]: -1.36% (inactive)

COc1ccccc1NC(=O)C1=C(C)Nc2nnnn2C1c1ccccc1OC (centres undefined)
cell count [1]: 453
inhibition [1]: -0.5% (inactive)
inhibition of aggregation [2]: -7.9% (inactive)
nuclei count [2]: 90.1%
inhibition [3]: 8.8% (inactive)
nuclei count [3]: 82.2%
fluorescence slope [4]: -0.415 (inactive)
NADPH fluorescence slope [5]: 7.3e-06 (inactive)
slope [6]: 0.00379 (inactive)
inhibition [7]: 10.5% (inactive)
inhibition [8]: 33.5% (inactive)

CCS(=O)(=O)NCCc1cc2c(OC)ccc(OC)c2[nH]c1=O
cell count [1]: 349
inhibition [1]: -15.2% (inactive)
inhibition of aggregation [2]: 12.1% (inactive)
nuclei count [2]: 83.7%
inhibition [3]: 38.9% (inactive)
nuclei count [3]: 95.1%
fluorescence slope [4]: -0.488 (inactive)
NADPH fluorescence slope [5]: -3.1e-05 (inactive)
slope [6]: 0.00489 (inactive)
inhibition [7]: 16.6% (inactive)
inhibition [8]: 26.4% (inactive)

O=C(c1ccc2c(c1)c(=O)oc1ccccc12)N1CCCCC1
cell count [1]: 206
inhibition [1]: 0.3% (inactive)
inhibition of aggregation [2]: 15.8% (inactive)
nuclei count [2]: 87.8%
inhibition [3]: 19.4% (inactive)
nuclei count [3]: 90.7%
fluorescence slope [4]: -0.363 (inactive)
NADPH fluorescence slope [5]: 1.9e-05 (inactive)
slope [6]: 0.00354 (inactive)
inhibition [7]: -50.7% (inactive)
inhibition [8]: -130% (inactive)

— PubChem BioAssay
